Laboratory results taken from PubChem BioAssay (EPA / NIEHS).
Where “and” joins values, the source holds several entries; their conditions need not be identical. Identical values can stand only once. Records with an inconclusive call do not appear. Some compounds were tested as several samples or in several runs, with calls that do not always agree. Calls of active or inactive are those of the source. Rule for the calls, unless noted: active = hit-call score of the fitted dose curve at least 0.9, where 1 is the maximum; inactive = score below 0.9.

What was measured:
[1] = read-out: Collagen I, COL1A1 (gene 1277); test: BSK_MyoF_CollagenI: BioMAP Diversity Plus: MyoF Assay for Collagen I Biomarker Activity (AID 2284238); conditions: primary human lung fibroblasts
In short: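 Human lung fibroblasts were exposed to test chemical for 24 h, then Collagen I was quantified by ELISA. Activity was fitted in the increasing direction against DMSO as the negative control and baseline.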

[2] = read-out: Collagen III, COL3A1 (gene 1281); test: BSK_MyoF_CollagenIII: BioMAP Diversity Plus: MyoF Assay for Collagen III Biomarker Activity (AID 2284239); conditions: primary human lung fibroblasts
In short: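 Human lung fibroblasts were dosed with chemicals and, 24 hours later, collagen III was measured by ELISA. Activity was fitted in the positive direction against the DMSO negative-control baseline.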

[3] = read-out: Interleukin 17F (IL17F), IL17F (gene 112744); test: BSK_BT_xIL17F: BioMAP Diversity Plus: BT Assay for Interleukin 17F (IL17F) Biomarker Activity (AID 2284243); conditions: primary human B cells with PBMC
In short: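 B cell/PBMC co-culture (human primary), 24 h compound exposure; sIL-17F by Luminex xMAP; gain-of-signal fit vs DMSO baseline.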

[4] = read-out: Actin alpha 1 (ACTA1), ACTA1 (gene 58); test: BSK_MyoF_ACTA1: BioMAP Diversity Plus: MyoF Assay for Actin alpha 1 (ACTA1) Biomarker Activity (AID 2284244); conditions: primary human lung fibroblasts
In short: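 alpha-SMA levels read by ELISA against DMSO baseline, 24 h post-dose, in primary human lung fibroblasts. Parallel cultures stained with 0.1% SRB after 10% TCA fixation (560 nm) to flag overt cytotoxicity.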

[5] = read-out: Interleukin 2 (IL2), IL2 (gene 3558); test: BSK_BT_xIL2: BioMAP Diversity Plus: BT Assay for Interleukin 2 (IL2) Biomarker Activity (AID 2284245); conditions: primary human B cells with PBMC
In short: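 Secreted IL-2 was read by Luminex xMAP from B cells co-cultured with PBMC (human primary) 24 h post-dosing; activity was analysed as gain of signal relative to DMSO vehicle.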

[6] = read-out: Basic fibroblast growth factor (bFGF), FGF2 (gene 2247); test: BSK_MyoF_bFGF: BioMAP Diversity Plus: MyoF Assay for Basic fibroblast growth factor (bFGF) Biomarker Activity (AID 2284246); conditions: primary human lung fibroblasts
In short: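 bFGF was measured by ELISA in primary human lung fibroblasts 24 h after chemical addition. Signal was analysed as positive-direction change relative to DMSO baseline.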

[7] = read-out: Collagen IV, COL4A1 (gene 1282); test: BSK_MyoF_CollagenIV: BioMAP Diversity Plus: MyoF Assay for Collagen IV Biomarker Activity (AID 2284247); conditions: primary human lung fibroblasts
In short: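 Collagen IV quantified by ELISA in human lung fibroblast cultures 24 h after chemical treatment, with DMSO as baseline. Parallel SRB staining (0.1% SRB after TCA fixation, 560 nm) flags overt cytotoxicity.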

[8] = CCTE_Mundy_HCI_hNP1_CellTiter: CCTE's Cell Titer-Glo 2 Assay in human neuroprogenitor cells for Viability, Mundy Lab (AID 2284241; active = hit-call score of the fitted dose curve at least 0.9, where 1 is the maximum)
In short: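 Viability read as luminescent ATP content (CellTiter-Glo, 30 min room temperature) twenty-four hours after dosing, relative to DMSO. Cells: WA09-derived hNP1 neuroprogenitors on poly-L-ornithine/laminin, plated 40 to 44 hours before chemical.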

[9] = read-out: Monokine induced gamma interferon (MIG), CXCL9 (gene 4283); test: BSK_KF3CT_MIG: BioMAP Diversity Plus: KF3CT Assay for Monokine induced gamma interferon (MIG) Biomarker Activity (AID 2284248); conditions: primary human keratinocytes with fibroblasts
In short: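 Human keratinocyte plus foreskin fibroblast primary co-culture dosed with test chemical for 24 h; MIG level measured by ELISA and fitted in the positive direction against DMSO as baseline.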

[10] = read-out: Vascular cell adhesion molecule 1 (VCAM1), VCAM1 (gene 7412); test: BSK_BF4T_VCAM1: BioMAP Diversity Plus: BF4T Assay for Vascular cell adhesion molecule 1 (VCAM1) Biomarker Activity (AID 2284249); conditions: primary human bronchial epithelial cells with fibroblasts
In short: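 Cell-surface VCAM-1 quantified by ELISA after 24 h chemical exposure of human bronchial epithelial/dermal fibroblast co-cultures, with SRB staining in parallel wells for cytotoxicity; DMSO baseline, positive-direction fitting.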

[11] = read-out: Collagen I, COL1A1 (gene 1277); test: BSK_hDFCGF_CollagenI: BioMAP Diversity Plus: hDFCGF Assay for Collagen I Biomarker Activity (AID 2284250); conditions: primary human foreskin fibroblasts
In short: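 Collagen I quantified by ELISA 24 h after chemical dosing of human dermal fibroblast primary cells, with parallel SRB staining (0.1%, TCA-fixed, 560 nm) for overt cytotoxicity.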

[12] = read-out: Interferon-inducible T-cell alpha chemoattractant (ITAC), CXCL11 (gene 6373); test: BSK_hDFCGF_ITAC: BioMAP Diversity Plus: hDFCGF Assay for Interferon-inducible T-cell alpha chemoattractant (ITAC) Biomarker Activity (AID 2284251); conditions: primary human foreskin fibroblasts
In short: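 Measured by ELISA, the chemokine level serves as the endpoint in human skin fibroblast primary cultures 24 h after compound addition. Increases relative to DMSO-treated wells define activity.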

[13] = read-out: Plasminogen activator inhibitor-1 (PAI1), SERPINE1 (gene 5054); test: BSK_KF3CT_PAI1: BioMAP Diversity Plus: KF3CT Assay for Plasminogen activator inhibitor-1 (PAI1) Biomarker Activity (AID 2284252); conditions: primary human keratinocytes with fibroblasts
In short: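 PAI-1 levels quantified by ELISA after 24 h compound exposure of primary human skin keratinocytes co-cultured with fibroblasts. Activity is the gain relative to DMSO; cytotoxicity tracked in parallel cultures via SRB staining.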

[14] = read-out: Monocyte Chemoattractant Protein-1 (MCP1), CCL2 (gene 6347); test: BSK_IMphg_MCP1: BioMAP Diversity Plus: IMphg Assay for Monocyte Chemoattractant Protein-1 (MCP1) Biomarker Activity (AID 2284253); conditions: primary human endothelial cells with macrophages
In short: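 ELISA readout of MCP-1 at 24 hours in IMphg co-cultures of venular endothelial cells and macrophages, normalised to DMSO; parallel cultures stained with sulforhodamine B for overt cytotoxicity.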

[15] = read-out: Interleukin-8 (IL8), CXCL8 (gene 3576); test: BSK_KF3CT_IL8: BioMAP Diversity Plus: KF3CT Assay for Interleukin-8 (IL8) Biomarker Activity (AID 2284254); conditions: primary human keratinocytes with fibroblasts
In short: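 Human primary keratinocyte plus foreskin fibroblast co-culture dosed with test chemicals; IL-8 measured by ELISA 24 h after dosing. Activity fitted in the positive direction relative to DMSO negative control.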

[16] = TAMU_HCS_1.5hr_SingleDonor1434_Cytotoxicity: Cytotoxicity Assessment using High-content Screening (HCS) Fluorescent Imaging for the Texas A&M University (TAMU) 1.5-hr Human Induced Pluripotent Stem Cell (iPSC)-derived Cardiotoxicity Assay (AID 2284234; active = hit-call score of the fitted dose curve at least 0.9, where 1 is the maximum)
In short: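 Nuclear counts from Hoechst 33342 imaging define cytotoxicity here, with EC10 (10% cell-count loss relative to DMSO) as point of departure. iPSC cardiomyocytes received 0.2-100 uM test chemical in 0.5% DMSO for 1.5 h at 37 C.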

[17] = TAMU_PeakParms_SingleDonor1434_QT: Texas A&M University (TAMU) 1.5-hr Human Induced Pluripotent Stem Cell (iPSC)-derived Cardiomyocytes Calcium (Ca+2) Flux Assay for Cardiotoxicity: QT (decay-rise ratio) (AID 2284235; active = hit-call score of the fitted dose curve at least 0.9, where 1 is the maximum)
In short: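 Decay/rise ratio of calcium-flux fluorescence scored after 90 min exposure (37C) of donor 1434 iPSC cardiomyocytes to 0.2–100 uM (0.5% DMSO). Beat-cessation and severe-notch points removed; POD is EC05, a 5% rise over DMSO.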

[18] = CCTE_Mundy_HCI_Cortical_NOG_NeuronCount: CCTE's Neurite Outgrowth Assay in rat cortical cells for Neuron Count, Mundy Lab (AID 2284236; active = hit-call score of the fitted dose curve at least 0.9, where 1 is the maximum;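 note: neurons counted by imaging betaIII-tubulin and Hoechst stained cortical cells; cells exposed to compound for about 48 hours before fixation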)
In short: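 Read-out: neuron number by high-content imaging of betaIII-tubulin (Alexa Fluor-488) and Hoechst-labelled rat primary cortical cells.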

[19] = CCTE_Mundy_HCI_Cortical_Synap_Neur_Matur_NeuronCount: CCTE's Synaptogenesis and Neurite Maturation Assay in rat cortical cells for Neuron Count, Mundy Lab (AID 2284242; active = hit-call score of the fitted dose curve at least 0.9, where 1 is the maximum)
In short: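 Neuron counts come from automated high-content imaging of Hoechst nuclei and MAP2/synaptophysin immunostaining at DIV 12, with loss of signal judged against DMSO. Cultures of rat cortical cells had glial growth arrested by AraC at DIV 5; chemical exposure began DIV 7.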

Measured: AC50

Oc1ccc(Nc2ccccc2)cc1
inactive: [1] | [4] | [6] | [7]
active: [2] 16.2 µM | [3] 27.7 µM | [5] 37.2 µM

CC(=O)Nc1ccc(N=Nc2cc(C)ccc2O)cc1
inactive: [1] | [2] | [3] | [4] | [5] | [6]
active: [7] 10.6 µM

OCC(F)(F)C(F)(F)C(F)(F)C(F)F
inactive: [1] | [2] | [8] | [3] | [4] | [5] | [6] | [7] | [9] | [10] | [11] | [12] | [13] | [14] | [15]
active: [13] 1.23 µM

CCCCCCCCCCCCCCCC[N+](C)(C)Cc1ccccc1
active: [1] 0.987 µM | [2] 1.73 µM | [3] 2.96 µM | [4] 1.36 µM | [5] 2.01 µM | [6] 2.02 µM | [7] 3.21 µM

OC[C@@H](O)[C@@H](O)[C@H](O)[C@@H](O)CO
inactive: [16] | [17] | [18] | [19]

CCc1c(Br)c(Br)c(Br)c(Br)c1Br
inactive: [1] | [2] | [3] | [4] | [5] | [6] | [7]

FC(F)(F)C(F)(F)C(F)(F)C(F)(F)C(F)(F)C(F)(F)C(F)(F)C(F)(F)CCS
inactive: [1] | [2] | [8] | [3] | [4] | [5] | [6] | [7] | [9] | [10] | [12] | [13] | [14] | [15]

CO[Si](OC)(c1ccccc1)c1ccccc1
inactive: [3] | [5] | [6] | [7]
active: [1] 31.6 µM | [2] 31.6 µM | [4] 30.8 µM

CCCCNc1ccccc1
inactive: [1] | [2] | [3] | [4] | [5] | [6] | [7]

OCC(F)(F)C(F)(F)C(F)(F)F
inactive: [1] | [2] | [8] | [3] | [4] | [5] | [6] | [7] | [9] | [10] | [12] | [13] | [14] | [15]

CS(C)(=O)=O
inactive: [1] | [2] | [3] | [4] | [5] | [6] | [7]

O=C(O)C(F)(F)C(F)(F)OC(F)(F)F
inactive: [1] | [2] | [8] | [3] | [4] | [5] | [6] | [7] | [9] | [10] | [12] | [13] | [14] | [15]

CCCCCCC(C)OC(=O)CCCCC(=O)OC(C)CCCCCC (configuration not stated)
inactive: [1] | [2] | [3] | [4] | [5] | [6] | [7]

CC(C)(C)C(=O)CC(=O)C(F)(F)C(F)(F)C(F)(F)F
inactive: [1] | [2] | [8] | [3] | [4] | [5] | [6] | [7] | [9] | [10] | [12] | [13] | [14] | [15]

O=C(O)C(F)(F)C(F)(F)C(F)(F)F
inactive: [1] | [2] | [8] | [3] | [4] | [5] | [6] | [7] | [9] | [10] | [12] | [13] | [14] | [15]

C#C[C@]1(O)CC[C@H]2[C@@H]3CCc4cc(OC)ccc4[C@H]3CC[C@@]21C
inactive: [1] | [2] | [4] | [5] | [6] | [7]
active: [3] 20 µM

O[Si](c1ccccc1)(c1ccccc1)c1ccccc1
inactive: [6] | [7]
active: [1] 31.3 µM | [2] 31.5 µM | [3] 32.6 µM | [4] 20 µM | [5] 31.3 µM

FC(F)(F)C(F)(F)C(F)(F)C(F)(F)CCI
inactive: [1] | [2] | [8] | [3] | [4] | [5] | [6] | [7] | [9] | [10] | [11] | [12] | [13] | [14] | [15]

O=C(O)C(F)(F)C(F)(F)C(F)(F)C(F)(F)C(F)(F)C(F)(F)C(F)(F)C(F)(F)C(F)(F)C(F)(F)C(F)(F)C(F)(F)F
active: [1] 24.5 µM and 18.6 µM | [4] 0.786 µM | [9] 20.5 µM | [12] 3.49 µM
inactive: [2] | [3] | [4] | [5] | [6] | [7] | [9] | [10] | [11] | [12] | [13] | [14] | [15]
